High-throughput results (PubChem BioAssay)
TMEM16A inh – blocks the mouse calcium-activated chloride channel TMEM16A; HEK293 TMEM16A/YFP iodide influx fluorescence, ionomycin; normalized B-score (activity score, 25-100; higher = stronger inhibition) at 10 µM; hit rate 1.2% among 310,000; AID 588511;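 active = ratio plate-corrected score three or more library SD toward inhibition, starting fluorescence score within five deviations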;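 also: score derived from kinetic fluorescence span divided by baseline fluorescence per well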
PHOSPHO1 block – inhibitors of human PHOSPHO1 phosphatase; Q8TCT1; recombinant PHOSPHO1, absorbance phosphatase assay; inhibition, % at 13.3 µM; hit rate 1.1% among 290,000; AID 1565; in the data active = inhibition above about 60%
Target sequence (Q8TCT1 whole entry, looked up): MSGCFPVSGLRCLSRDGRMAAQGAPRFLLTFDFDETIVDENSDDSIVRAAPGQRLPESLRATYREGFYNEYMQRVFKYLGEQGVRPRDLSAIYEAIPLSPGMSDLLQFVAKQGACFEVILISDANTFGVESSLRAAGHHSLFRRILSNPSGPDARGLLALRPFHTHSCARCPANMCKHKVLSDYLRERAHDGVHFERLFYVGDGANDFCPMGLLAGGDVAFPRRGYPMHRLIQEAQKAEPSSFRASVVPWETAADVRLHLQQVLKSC
TMEM16A act – activates or potentiates the mouse TMEM16A chloride channel; Q8BHY3; HEK293 TMEM16A/YFP-H148Q/I152L, iodide quench fluorescence; active compounds read low; B-score at 10 µM; hit rate 0.3% among 340,000; AID 623877;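 active = fluorescence-ratio B-score plate-corrected deviation score at least 3 library SD below zero, with starting fluorescence score within 5 deviations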;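 also: channel opened by trigger with iodide after compound preincubation; score built on the fluorescence ratio of max minus min over baseline; more negative score means more quench and so TMEM16A activation or potentiation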
CHT PAM – human CHT allosteric activation; CHT-expressing cells, membrane potential dye, choline EC20; active compounds read high; LV-AA mutant CHT in HEK293 cells; B-score at 10 µM; hit rate 0.49% among 310,000; AID 488977;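 active = initial fluorescence not abnormally high and integrated response B-score, plate-corrected, over 3 SD above library mean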
CHT inh – inhibitors of human choline transporter CHT; Q9GZV3; CHT-expressing cells, membrane potential dye, choline response; active compounds read low; B-score at 10 µM; hit rate 0.86% among 310,000;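 active = B-score over 3 SD under the library average, and starting fluorescence ratio not unusually high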;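 also: choline stimulus applied at its EC90 after an EC20 pre-addition; B-score computed on integrated fluorescence ratio after choline addition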
HDAC3 inhib – human HDAC3 inhibition; recombinant HDAC3, fluorogenic peptide/trypsin coupled, fluorescence; inhibition, % at 8.3 µM; AID 2718; hit rate 0.15% among 320,000; O15379; in the data active = inhibition above about 26%, passing the limit was not always enough
CHT block conf – human CHT inhibition, confirmatory screen; shares compounds with CHT inh; CHT-expressing cells, choline membrane potential dye; LV-to-AA substituted CHT, HEK293 cells; CHT activity remaining % of control (active compounds read low), % at 10 µM; hit rate 70% among 2,400; AID 493221;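 active = choline transporter activity left, mean of duplicates at 10 µM, below buffer-only control mean minus 3 SD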;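 also: depolarization triggered by choline at its EC90 following an EC20 pre-addition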
HEK293 CHT ctr – CHT inhibitor counter-screen hit in parental HEK293 cells; hit rate 4% among 2,400; membrane potential ratio readout (active if shifted either direction beyond buffer ±3SD; no single direction) at 10 µM; AID 493222; membrane potential dye, choline response; active = decrease or increase beyond buffer ±3SD; shares compounds with CHT inh;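 also: parental cells lack the transporter so any hit is non-specific; ratio is peak minus trough fluorescence over baseline after EC90 choline challenge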
Each line names hits and unclear results; the compound was inactive in the other large screens (follow-up assays come after a bar, where shown). Rows were chosen to be rich in hits. Some 3.2% of all compounds tested hit in one or more screens of this group.

CCn1cnc2cc(NCc3ccc(OC)cc3)ccc21	none
Cc1ccc(-n2cc(CN3CCN(Cc4nccn4C)CC3)c(-c3cccc(C)c3)n2)cc1	CHT inh -5.63 | CHT block conf 26.8% | HEK293 CHT ctr inactive
CCOC(=O)c1sc2ncnc(N3CCN(C(=O)OCC)CC3)c2c1C	none
CC1CCCCC1NC(=O)c1cccc(S(=O)(=O)N2CCN(C)CC2)c1 (stereo not drawn)	CHT inh -12 (no result: PHOSPHO1 block) | CHT block conf 2.1% | HEK293 CHT ctr inactive
Cc1cccc(Cc2c(C)nc3nc(SCC(=O)O)nn3c2C)c1	none
CN(C)c1ccc(C2/C(=C(/O)c3ccccc3)C(=O)C(=O)N2CCCC(=O)O)cc1 (stereo not drawn)	CHT inh -6.6 | CHT block conf inactive | HEK293 CHT ctr inactive
CCCn1c(SCC(=O)c2cc(C)n(-c3ccc4c(c3)OCO4)c2C)n[nH]c1=O	CHT inh -5.5 (no result: HDAC3 inhib) | CHT block conf inactive | HEK293 CHT ctr inactive
CN1CCN(C(CNC(=O)C(=O)NC2CCCCC2)c2ccc(F)cc2)CC1 (stereo not drawn)	none (no result: PHOSPHO1 block)
COc1cccc(/C=N/NC(=O)C(=O)NCc2cccnc2)c1O	none
NS(=O)(=O)c1ccc(NC(=O)Nc2ccc(S(N)(=O)=O)cc2)cc1	CHT inh -13 | CHT block conf inactive | HEK293 CHT ctr inactive
CC1CC(C)(C)NCc2ccccc21 (stereo not drawn)	none
COc1ccc(C(=O)NC(=S)NNC(=O)c2ccc(C)cc2)cc1	CHT inh -7.2 (no result: PHOSPHO1 block) | CHT block conf 49% | HEK293 CHT ctr inactive
O=C1c2cccc3cccc(c23)C(=O)N1CCCN(C(=O)c1cccs1)c1cccc(F)c1	none
CCOc1c(Br)cc(C(=O)OCC(=O)N2CCc3ccccc3C2)cc1OC	none (no result: TMEM16A inh, PHOSPHO1 block, CHT PAM, CHT inh)
Cc1ccc(N(C)C(=O)CC(C)S(=O)(=O)c2ccc3c(c2)NC(=O)CO3)cc1 (stereo not drawn)	CHT inh -5.7 | CHT block conf inactive | HEK293 CHT ctr inactive
O=C(NCc1cc(C(F)(F)F)ccc1Cl)c1cccc2c1C(=O)c1ccc(-c3ccc(OC(F)(F)F)cc3)cc1S2(=O)=O	none (no result: TMEM16A inh, PHOSPHO1 block, TMEM16A act, CHT PAM, CHT inh)
O=C(Nc1nc(-c2cc(F)ccc2F)cs1)C1=NN(c2ccccc2)C(=O)CC1	none
O=C(CN1CCCCCC1)Nc1ccc(Br)cn1	none
CCc1ccccc1-n1nnc(-c2ccccc2)n1	CHT inh -5.4 (no result: TMEM16A act) | CHT block conf inactive | HEK293 CHT ctr inactive
CCOCCCN(C)C1CCN(C(=O)c2oc3ccccc3c2NC(=O)c2ccc(F)cc2)CC1	CHT inh -9.02 | CHT block conf 20.6% | HEK293 CHT ctr inactive
O=C(N/N=C/c1ccc(O)c([N+](=O)[O-])c1)C1CC1(c1ccccc1)c1ccccc1 (stereo not drawn)	CHT inh -9.3 | CHT block conf inactive | HEK293 CHT ctr inactive
CCC1Nc2ncnc(N3CCOCC3)c2N(Cc2ccc(C)cc2)C1=O (stereo not drawn)	none (no result: PHOSPHO1 block)
CCOC(=O)c1sc(=S)n(CC)c1NC(=O)C1CC1	CHT inh -6.1 | CHT block conf 71% | HEK293 CHT ctr inactive
C/C(=N\N=C(N)N)c1ccc(Cl)c(Cl)c1	CHT inh -11 | CHT block conf 19% | HEK293 CHT ctr inactive
COc1ccc(-c2cc(C)no2)cc1S(=O)(=O)NCc1cccc(C)c1	none
CSCc1ccc(C(=O)N2CCCC(Nc3ccc(F)cc3)C2)o1 (stereo not drawn)	CHT inh -5.2 | CHT block conf inactive | HEK293 CHT ctr inactive
Cc1cc(/C=N/NC(=O)C(=O)N2CCCC2)c(C)n1-c1cccc(Br)c1	CHT inh -7.4 | CHT block conf 58% | HEK293 CHT ctr inactive
NC(=S)N/N=C/c1ccc(-c2ccccc2)o1	none
COc1ccccc1C(c1nnnn1Cc1ccco1)N1CCN(c2cccc(C)c2C)CC1 (stereo not drawn)	none
CN1/C(=C/c2cc[n+](C)c3ccccc23)C=Cc2ccccc21	none (no result: TMEM16A inh, CHT PAM, CHT inh, HDAC3 inhib)
NS(=O)(=O)c1ccc(CCNc2nc(CN3CCOCC3)nc3sc4c(c23)CCC4)cc1	none
COc1ccc(NC(=O)CCNC(=O)Cn2ccc3ccccc3c2=O)cc1OC	none
